VP16 counter = VP16 counterscreen qHTS for inhibitors of ROR gamma transcriptional activity. Potency, µM (doses to about 53.6 µM), without a hit: at the highest dose activity, negative = inhibition, most hits filed as inhibitors. actives 3.5% (n = 310,000). Drosophila S2 Gal4-VP16 UAS-luciferase, luminescence, 20 h;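 note: Gal4-VP16 expression switched on by copper sulfate through the metallothionein promoter; potency is the fitted concentration of half-maximal effect; nearly all actives have a fitted effect of over 50% in size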
ELG1 repair inh = qHTS screen for small molecules that inhibit ELG1-dependent DNA repair in human embryonic kidney (HEK293T) cells expressing luciferase-tagged ELG1; HEK293T ELG1-luciferase reporter, luminescence, 16 h; DNA damage induced by 5-fluorouridine; Potency, µM (top dose mostly 46.1 µM), for inactives: top-dose activity change, negative = inhibition, most hits filed as inhibitors; actives 2.3% (n = 330,000); note: potency is the fitted concentration of half-maximal effect; nearly all actives have a fitted effect of over 55% in size
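HEK293T cells expressing luciferase-tagged ELG1 (2,000/well) received 5-Fluorouridine plus compound or DMSO for 16 hr at 37 °C. Luciferase was read by ONE-Glo luminescence after 30 min at room temperature.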
FBPA coupling cs = qHTS Assay for Inhibitors of Fructose-1,6-bisphosphate Aldolase from Giardia Lamblia: Coupling assay counterscreen | coupling enzyme system counterscreen, AmpLite Red fluorescence | activity change, negative = inhibition, % at 58.2 µM, hits read low | actives 0.67% (n = 290,000) | AID 2472, 2010; in the data active = activity change below about -30%
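Fluorescence at 525 nm excitation and 598 nm emission measured inhibition of the coupled detection system without aldolase. Compounds (at 57.5 uM final) were preincubated 10 min at room temperature with coupling enzyme reagent before a 20 min substrate/AmpLite Red step.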
TSHR antag = Antagonists of the Thyroid Stimulating Hormone Receptor: HTS campaign; TSHR-expressing cells, TSH-stimulated cAMP HTRF, 2 h; stronger effect = lower value; activity change, negative = inhibition, % at 11.5 µM; actives 0.2% (n = 330,000); AID 504810, 2011;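 active = activity change below a set negative limit, meaning inhibition stronger than a set level, cut at about -70% in these data; inconclusive = activity change between two set negative limits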
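TSHR-expressing cells, 200/well, pre-treated with compound, then stimulated with EC80 TSH (4nM final) for 2 hours at 37 deg C. cAMP measured by competitive HTRF: anti-cAMP cryptate antibody in lysis buffer plus cAMP-d2, read after 30 minutes at room temperature.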
RORgamma inh = qHTS for inhibitors of ROR gamma transcriptional activity | Nuclear receptor ROR-gamma (Mus musculus), P51450 | AID 2551, 2010 | actives 5.4% (n = 310,000) | Potency, µM (top dose mostly 53.6 µM), for the others: top-dose activity change, negative = inhibition, actives largely listed as inhibitors | Drosophila S2 Gal4-RORgamma UAS-luciferase reporter, 20 h; note: potency is the fitted concentration of half-maximal effect; nearly all actives have a fitted effect of over 60% in size
Target sequence (P51450 whole entry, looked up, the tested form may be a part): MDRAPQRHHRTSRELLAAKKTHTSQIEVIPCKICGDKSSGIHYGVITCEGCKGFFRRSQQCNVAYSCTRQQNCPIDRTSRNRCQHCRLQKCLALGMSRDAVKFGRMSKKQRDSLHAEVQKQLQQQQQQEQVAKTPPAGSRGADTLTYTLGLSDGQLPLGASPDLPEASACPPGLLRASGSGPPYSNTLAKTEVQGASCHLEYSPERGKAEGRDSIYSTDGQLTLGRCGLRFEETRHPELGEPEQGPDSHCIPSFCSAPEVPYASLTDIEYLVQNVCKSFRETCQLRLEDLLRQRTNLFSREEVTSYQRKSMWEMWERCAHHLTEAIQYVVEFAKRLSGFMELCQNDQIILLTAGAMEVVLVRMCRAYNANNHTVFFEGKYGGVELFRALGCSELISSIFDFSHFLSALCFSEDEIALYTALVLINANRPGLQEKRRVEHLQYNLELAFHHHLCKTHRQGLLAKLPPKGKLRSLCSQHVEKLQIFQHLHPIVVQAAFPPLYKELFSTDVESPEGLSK
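A Gal4/UAS one-hybrid system in insect cells: metallothionein-promoter Gal4–ROR gamma fusion plus Photinus luciferase reporter. Copper sulfate 700 uM final, 20 hr ambient incubation, luminescent detection after 10 min with reagent.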
Starred values were filed as active, the others as inactive; ? = inconclusive; . = no result given; ! = not active in a repeat; [ ] = remark or other dose. In the library only some 8% were active in any assay of this set; here they are far more common. Unless noted, calls come from the whole dose curve; as a rule, active = well fitted curve in the direction sought with a large enough effect; inconclusive = small, poorly fitted or top-dose-only effect, or another doubt; inactive = no such curve, though single readings can be large; an effect the other way counts as inactive or inconclusive. % is set by controls: 0 for no effect and ±100 for the full control effect.

SMILES	VP16 counter	ELG1 repair inh	FBPA coupling cs	TSHR antag	RORgamma inh
COc1ccc(Oc2ncc3ncc(=O)n(CCC#N)c3n2)cc1	8%	.	-3	.	-1%
COc1ccc(-c2oc(=O)c3cc(OC)c(OC)cc3c2C#CCCO)cc1	.	16µM*	.	2	.
COC(=O)N1CCC2(CCN(C(=O)Nc3cccc(F)c3)CC2)CC1	-4%	.	3	.	28%
COc1ccc(OC)c(C(=O)/C=C/c2cccnc2)c1	2.8µM*	?	2	29	7.9µM*
CCCN(Cc1ccccc1)C(=S)Nc1cccc(C(F)(F)F)c1	?	-7%	0	16	-35%[10 µM]
Cc1cccc(/C=N/Nc2nncc3ccccc23)c1	20µM*	?	1	11	2.5µM*
CCOc1ccc(-c2noc(CCC(=O)NCC3CCCO3)n2)cc1OC (stereo not drawn)	-10%	-3%	0	-2	?
Cn1ccnc1C(=O)c1cc(SCC(=O)NCc2ccccc2)nc2ccccc12	-12%	8.2µM*	5	19	15%
N#C/C(=C(/O)COC(=O)CSc1ccc(Cl)cc1)c1nc2ccccc2[nH]1	11µM*	?	-1	-10	10µM*
CC(C)c1ccc(OCC(=O)NC2CC(C)(C)NC(C)(C)C2)c(Br)c1	3%	-2%	.	0	-15%
Cc1ccc(C(=O)NCCNC(=O)Cc2ccccc2)cn1	-3%	2%	2	-6	3%
O=C(Nc1ccccc1)c1nc2ccccc2s1	-26%	?	-7	-11	-32%
O=[N+]([O-])c1cc(N(CCO)CCO)ccc1NCCO	-23%	.	.	.	-1%
CN(C)c1ccc(/C=N/n2c(COc3ccccc3)n[nH]c2=S)cc1	4µM*	-26%	5	12	3.2µM*
O=S(=O)(NCc1csc(-c2cccnc2)n1)c1ccc(Cl)s1	1%	-11%	-9	-8	45%
COc1ccccc1NC(=S)NCCC(c1ccccc1)c1ccccc1	?	-16%	11	-1	11µM*
O=C(CCCN1C(=O)/C(=C\c2ccccc2)SC1=S)N1CCOCC1	.	18µM*	.	-7	.
COc1ccc(NC(=O)c2ccc(NCCCN3CCOCC3)c([N+](=O)[O-])c2)cc1	4%	3%	3	2	1%
C[C@H](Cn1cnc2c(N)ncnc21)OCP(=O)(O)O	-2%	.	.	.	-7%
Cc1nnc(SC(C)C(=O)Nc2ccc3ccccc3c2)n1C (stereo not drawn)	.	5%	.	6	.
Cc1ccc(C)c(N2CCN(C(=O)c3ccc(N4CCCC4=O)cc3)CC2)c1	-8%	?	1	-2	-31%
CC(C)Cn1c(N)c(C(=O)COC(=O)/C=C/c2cccs2)c(=O)n(C)c1=O	?	9.2µM*	-1	-23	?
Nc1ncccc1C(=O)OCC(=O)N1CCN(S(=O)(=O)c2ccc(Cl)cc2)CC1	.	9.2µM*	.	26	.
O=C(Nc1ccc(NC(=O)c2ccccn2)cc1)C(=O)Nc1ccc2c(c1)OCCO2	-8%	?	4	13	?
O=C(/C=C/c1ccc(O)c(O)c1)OCCc1ccccc1	10µM*	.	-1	-29	?
SMILES	VP16 counter	ELG1 repair inh	FBPA coupling cs	TSHR antag	RORgamma inh
CNC(=S)N1CCN(c2nc(-c3cccc(OC)c3)cs2)CC1	24%	2%	1	-5	-1%
O=C(O)c1ccc(/C=N/Nc2ncc(C(F)(F)F)cc2Cl)cc1	13%	25%	-1	7	10µM*
CCOc1ccc(NC(=O)N(CCN(C)C)C(C)c2cccnc2)cc1 (stereo not drawn)	-7%	-6%	3	11	-7%
COC(=O)c1ccccc1S(=O)(=O)N(Cc1ccco1)Cc1cc2cc(OC)ccc2[nH]c1=O	12%	23µM*	3	-9	11%
O=C(c1ccco1)N1CCN(c2nc(C(F)(F)F)nc3c2nnn3Cc2ccccc2)CC1	-29%	?	1	?	26%
Fc1ccc(-c2nnc(-c3ccc(Cl)cc3Cl)o2)cc1	10µM*	?	-1	-2	14µM*
COc1ccc(/C=N/NC(=O)c2ccc(O)cc2O)cc1CSc1ccccn1	2µM*	?	1	-5	0.089µM*
CN(C)C(=O)c1ccc(-c2nccc(-n3ccnc3)n2)cc1	1%	.	3	.	16%
CSc1nc(O)c(C(c2ccccc2)c2c(O)nc(SC)[nH]c2=O)c(=O)[nH]1	-17%	4%	10	6	-20%
O=C(c1ccncc1)N1CCN(S(=O)(=O)c2ccccc2Br)CC1	.	16%	.	-1	.
CCOC(=O)c1c(-c2cccs2)csc1NC(=O)CC(C)C	-6%	0%	3	-14	31%
NNC(=S)NC1CCS(=O)(=O)C1 (stereo not drawn)	4.5µM*	4%	0	8	2.8µM*
c1cnc2c(c1)ccc1cccnc12	?	?	-66*!	-13	?
Nc1nc2nc(-c3ccccc3)cc(C(F)(F)F)c2s1	1%	?	1	-99*	-34%
COc1ccc(-n2cc(CNCc3cnc4ccccn34)c(-c3cccc(F)c3)n2)cc1	0%	-1%	1	-3	-43%
O=C(Cc1c(Cl)cccc1Cl)N/N=C/c1cccnc1	-2%	9%	.	4	-10%
COC(=O)CCC(=O)OC1(C)C(=O)C=C2C=C(C3CC3)N(Cc3ccc4c(c3)OCO4)C=C2C1=O (stereo not drawn)	1%	-2%	-39*	1	-24%
C/C(=C\C(=S)Nc1ccccc1)Nc1ccccc1	?	?	1	8	10µM*
CCCCC(=O)Nc1ccc(C(=O)N(CC)c2ccccc2C)cc1	-1%	?	-1	-9	2.2µM*
Cc1ccc(NC(=S)N(CCN(C)C)C(C)c2cccnc2)cc1 (stereo not drawn)	-2%[10 µM]	-7%	0	7	-35%
C=CCN1c2ccccc2[C@]23C[C@@H](C(=O)OC)N(S(=O)(=O)c4ccc(C#N)cc4)C2=NC(C(=O)OC)=C(C(=O)OC)[C@H]13	.	.	0	.	.
CN1CCN(Cc2cc(Cl)c3cccnc3c2OC(=O)c2cccs2)CC1	13µM*	?	-4	7	4.5µM*
Cc1cc(C)c2c(N)c(C(=O)Nc3ncc(C)s3)sc2n1	2.8µM*	?	-12	-2	2µM*

Source: PubChem (National Center for Advancing Translational Sciences (NCATS))
